This is an account of results in PubChem BioAssay (NCI).

Assay in all cases: NCI-60 one-dose screen, 48 h (100 = growth as untreated, 0 = no growth, -100 = all killed)
Details in all cases: 10 µM

Experiment [1] has as its system BT-549 breast.
The test system of experiment [2] is MDA-MB-435 melanoma.
In experiment [3] the test system is SW-620 colon.
Experiment [4] concerns MCF7 breast.
The test system of experiment [5] is HCT-116 colon.
Experiment [6] has as its system HCC-2998 colon.
For experiment [7], the system named is KM12 colon.

The panel holds about 83,000 compounds, 20% with a hit somewhere; the sample as a whole holds those more often.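 For each line, cells grew in 96-well plates with the test compound present at a single concentration for 48 hours.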 Values without a mark were called inactive. Calls of active or inactive are those of the source. How the source made its calls: active means growth percent below 10; inactive means the rest.

As for `Nc1ncn(C2OC(CO)C(O)C2O)c(=O)n1` (stereo not drawn), the growth is -9.44% (active) in experiment [1]; 3.05% (active) in experiment [2]; 29.3% in experiment [3]; 11.5% in experiment [4]; -32% (active) in experiment [5]; -1.48% (active) in experiment [6]. The growth in experiment [7] was -15.8% (active).

`CC(C)=CCc1ccc(O)c(=O)cc1C(C)C`: the growth in experiment [1] was -2.13% (active); in experiment [2], 30.7%; in experiment [3], 34.1%; in experiment [4], 21.5%; in experiment [5], 17.3%; in experiment [6], 7.5% (active). For the same compound, the growth in experiment [7] was 26.4%.

Turning to `Nc1nc(N)c(NC(=O)CNc2ccc(C(=O)O)cc2)c(N)n1`, the growth in experiment [1] was 116%; in experiment [2], 105%; in experiment [3], 105%; in experiment [4], 91.3%; in experiment [5] it was 113%; in experiment [6], 107%. Also, the growth in experiment [7] is 114%.

Consider `CN(C)c1ccc(Cc2ccc(N(C)C)cc2Cl)c(Cl)c1`, for which the growth in experiment [1] was 136%; in experiment [2], 109%; in experiment [3], 91.2%; in experiment [4], 111%; in experiment [5], 95.4%; in experiment [6] it was 96.8%. In addition, the growth in experiment [7] is 90.4%.

In the case of `CCCCOC(=O)Oc1ccc(C(=O)Oc2ccc(OCC)cc2)cc1`, the growth in experiment [1] was 85.9%; in experiment [2], 93.4%; in experiment [3], 110%; in experiment [4] it was 123%; in experiment [5], 98.2%; in experiment [6], 102%. Besides, the growth in experiment [7] is 94.8%.

Turning to `O=C1c2ccc3c4c(ccc(c24)C(=O)N1CCNCc1ccccc1)C(=O)N(CCNCc1ccccc1)C3=O`, the growth in experiment [1] is -21.3% (active); in experiment [2], -75.6% (active); in experiment [3], 3.88% (active); in experiment [4], -45.4% (active); in experiment [5], -18% (active); in experiment [6], -92.2% (active). In experiment [7], the growth was -43.3% (active).

For the compound `O=S(=O)(NCCCNc1nccc(-c2c(-c3ccc(F)cc3)nc3sccn23)n1)c1ccc(F)cc1`, the growth in experiment [1] was 52.8%; in experiment [2] it was 20.6%; in experiment [3] it was 47.1%; in experiment [4], 32.8%; in experiment [5], 28.9%; in experiment [6] it was 37.6%. Besides, the growth in experiment [7] is 27.8%.

Take `COc1ccc(-c2nn(-c3cccc(NC(=O)c4ccc5c(c4)OCCO5)c3)cc2-c2ccncc2)cc1Cl`: the growth is 34.2% in experiment [1]; -61.8% (active) in experiment [2]; 18.3% in experiment [3]; 2.05% (active) in experiment [4]; 15.3% in experiment [5]; 46.5% in experiment [6]. Moreover, the growth in experiment [7] was 9.37% (active).

In the case of `O=c1oc2cc(OS(=O)(=O)c3ccccc3)ccc2c2c1CCCCC2`, the growth is 59.9% in experiment [1]; 64.7% in experiment [2]; 44.2% in experiment [3]; 49.7% in experiment [4]; 29% in experiment [5]; 59.1% in experiment [6]. The growth in experiment [7] is 41.1%.

As for `c1ccc(C(NC2CC3CCC2C3)c2ccccc2)cc1` (stereo not drawn), the growth in experiment [1] is 78.4%; in experiment [2], 91.6%; in experiment [3], 106%; in experiment [4], 98.4%; in experiment [5], 89.9%; in experiment [6], 102%. For the same compound, the growth in experiment [7] was 95%.

On to `N=C1c2nc3n(c2C(=O)c2nc4n(c21)CCCC4)CCCC3`, for which the growth in experiment [1] was -37.2% (active); in experiment [2] it was -82.5% (active); in experiment [3] it was 23.7%; in experiment [4], -6.98% (active); in experiment [5], 65.8%; in experiment [6] it was 87.3%. Further, in experiment [7], the growth is 66.7%.

As to `CCOC(=O)N/N=C\C(C)=N\NC(=O)OCC`, the growth in experiment [1] was 99.8%; in experiment [2] it was 88.8%; in experiment [3], 99%; in experiment [4] it was 99.5%; in experiment [5], 104%; in experiment [6], 111%. The growth in experiment [7] is 102%.

As to `CC/C(=N\N=C(/CC)c1ccc(Br)cc1)c1ccc(Br)cc1`, the growth in experiment [1] was 91.1%; in experiment [2] it was 106%; in experiment [3] it was 102%; in experiment [4], 90.9%; in experiment [5], 78.1%; in experiment [6] it was 99.4%. For the same compound, the growth in experiment [7] was 99.5%.

For the compound `Nc1nc(-c2ccccc2Cl)cc(-c2ccc(Cl)cc2Cl)n1`, the growth was 75.3% in experiment [1]; 0.0733% (active) in experiment [2]; 39% in experiment [3]; 45.7% in experiment [4]; 33% in experiment [5]; 83.6% in experiment [6]. In addition, the growth in experiment [7] was 53.8%.

As for `CCN(CC)CCSCCN(CC)CC`, the growth in experiment [1] was 105%; in experiment [2], 101%; in experiment [3], 99.2%; in experiment [4], 99.1%; in experiment [5], 107%; in experiment [6], 119%. Further, the growth in experiment [7] was 107%.

Regarding `Cc1c(Cl)cccc1NC(=O)c1sc2nc3c(cc2c1N)C(=O)CCC3`, the growth in experiment [1] was 49.9%; in experiment [2], -43.6% (active); in experiment [3], 18.3%; in experiment [4], 13.5%; in experiment [5], 14.3%; in experiment [6], 25.8%. Further, the growth in experiment [7] was 11.1%.

Regarding `ClCCOCCn1cnc2c(Cl)nc(Cl)nc21`, the growth in experiment [1] was 102%; in experiment [2], 80.7%; in experiment [3], 47.6%; in experiment [4], 55.9%; in experiment [5], -13.6% (active); in experiment [6], -90.2% (active). The growth in experiment [7] was 92.5%.

For `CSc1nc(=O)n(Cc2ccc(Cl)cc2)c(=O)[nH]1`, the growth in experiment [1] is 98%; in experiment [2], 114%; in experiment [3], 110%; in experiment [4], 99.3%; in experiment [5], 103%; in experiment [6], 103%. In addition, the growth in experiment [7] is 108%.

For `CC(=O)/C(=C/c1ccccc1)C(=O)CC(C)C`, the growth is 98.8% in experiment [1]; 54.3% in experiment [2]; 24.7% in experiment [3]; 50.4% in experiment [4]; 27.7% in experiment [5]; 105% in experiment [6]. Also, in experiment [7], the growth was 72.2%.

Turning to `CC(=O)OCc1cc(-c2nc3ccccc3[nH]c2=O)nn1-c1ccc(Cl)cc1`, the growth was 102% in experiment [1]; 99.7% in experiment [2]; 111% in experiment [3]; 85.9% in experiment [4]; 100% in experiment [5]; 87% in experiment [6]. Also, the growth in experiment [7] was 108%.

For the compound `CN(C)c1ccc(N=C2C=CC(=O)c3ccccc32)cc1`, the growth was 94.5% in experiment [1]; -87% (active) in experiment [2]; 93.3% in experiment [3]; 53.1% in experiment [4]; 78.4% in experiment [5]; 67.3% in experiment [6]. The growth in experiment [7] was 54.8%.

In the case of `O=C(Nc1ccccc1)Nc1cccc(-n2cc(-c3ccncc3)c(-c3ccc(O)c(Cl)c3)n2)c1`, the growth in experiment [1] was 67.1%; in experiment [2], 52.4%; in experiment [3], 50.8%; in experiment [4] it was 32.5%; in experiment [5], 41.2%; in experiment [6] it was 44.2%. Moreover, the growth in experiment [7] was 32.6%.

`CCOCC(=O)C(C#N)c1ccc(Cl)c(Cl)c1` (stereo not drawn): the growth in experiment [1] was 104%; in experiment [2], 92.8%; in experiment [3], 102%; in experiment [4], 92.2%; in experiment [5] it was 105%; in experiment [6] it was 106%. Further, the growth in experiment [7] is 107%.

Consider `O=C(Nc1ccc(Cl)c([N+](=O)[O-])c1)Nc1nc2ccccc2s1`, for which the growth in experiment [1] was 88.3%; in experiment [2], 89.4%; in experiment [3], 99.4%; in experiment [4], 79%; in experiment [5], 66.3%; in experiment [6], 86.3%. The growth in experiment [7] was 106%.

On to `COc1ccc2c(c1)nc(N)c1c3cccnc3cn21`, for which the growth was 44.3% in experiment [1]; -14.3% (active) in experiment [2]; 20.5% in experiment [3]; 20.4% in experiment [4]; 10.8% in experiment [5]; 20.2% in experiment [6]. Also, in experiment [7], the growth is 17.1%.

With `COc1cc(Cl)cc(-c2nn(-c3cccc(NC(=O)Nc4cc(C(F)(F)F)cc(C(F)(F)F)c4)c3)cc2-c2ccncc2)c1`, the growth in experiment [1] was 6.61% (active); in experiment [2] it was -19.5% (active); in experiment [3], 7.18% (active); in experiment [4], 3.81% (active); in experiment [5] it was -4.6% (active); in experiment [6] it was 9.5% (active). Besides, in experiment [7], the growth was 12.2%.

For the compound `COc1cccc(NC(=O)c2sc3nc4c(cc3c2N)C(O)CCC4)c1` (stereo not drawn), the growth in experiment [1] was 44.4%; in experiment [2] it was -32.5% (active); in experiment [3], 23.8%; in experiment [4] it was 15.5%; in experiment [5] it was 12.3%; in experiment [6], 19.6%. Besides, the growth in experiment [7] is 16.7%.

In the case of `O=C(/C=C/c1cc2ccccc2[nH]c1=O)c1ccc2c(c1)OCO2`, the growth was 84.2% in experiment [1]; 95.7% in experiment [2]; 99.6% in experiment [3]; 80.6% in experiment [4]; 81.6% in experiment [5]; 105% in experiment [6]. Moreover, the growth in experiment [7] is 92.3%.

Consider `COc1ccc(NC(=O)CSc2nc3ccccc3c(=O)n2CCc2ccccc2)cc1`, for which the growth is 91.8% in experiment [1]; 90.5% in experiment [2]; 89.1% in experiment [3]; 89.9% in experiment [4]; 87.6% in experiment [5]; 106% in experiment [6]. The growth in experiment [7] is 84.4%.

In the case of `COc1cc(-c2cc(/C=C3\C(=O)Nc4ccc(Cl)cc43)[nH]n2)cc(OC)c1OC`, the growth was 27.1% in experiment [1]; 10.3% in experiment [2]; 27.3% in experiment [3]; 0.175% (active) in experiment [4]; 4.26% (active) in experiment [5]; 73.2% in experiment [6]. Besides, in experiment [7], the growth was 7.16% (active).

For `COc1ccc2c(c1)C(=O)c1c-2c(OCCN2CCCCC2)nc2ccc(OC)cc12`, the growth in experiment [1] is 51.3%; in experiment [2], 23.9%; in experiment [3] it was 8.07% (active); in experiment [4] it was 9.47% (active); in experiment [5], 7.15% (active); in experiment [6], 39.8%. The growth in experiment [7] was 29.2%.

Turning to `COc1ccccc1/C=C/C(=O)c1ccccc1`, the growth is 88.4% in experiment [1]; 70.7% in experiment [2]; 14.9% in experiment [3]; 32.2% in experiment [4]; 55.3% in experiment [5]; 101% in experiment [6]. Moreover, in experiment [7], the growth is 27.9%.

In the case of `Cc1nc2oc3ccccc3c(=O)c2cc1C(=O)NCc1ccccc1`, the growth in experiment [1] was 88%; in experiment [2] it was 65.3%; in experiment [3], 72.4%; in experiment [4], 43.8%; in experiment [5] it was 59.8%; in experiment [6], 37.9%. Also, in experiment [7], the growth was 31.3%.

With `CC(=O)N(C)c1ccc(Nc2ccc(Nc3ccc(N(C)C(C)=O)cc3)c3c2C(=O)c2ccccc2C3=O)cc1`, the growth in experiment [1] was 84.4%; in experiment [2] it was 101%; in experiment [3], 84.1%; in experiment [4], 52%; in experiment [5], 73.5%; in experiment [6] it was 89.6%. Also, the growth in experiment [7] was 71.1%.
